# High-throughput results: PubChem BioAssay, several laboratories
# Only some compounds are listed: those with a hit (about 1.7% of all), similar ones and a draw of the others.
# CHT block: inhibitors of human choline transporter CHT; CHT-expressing cells, membrane potential dye, choline response; stronger effect = lower value; B-score at 10 µM; actives 0.86% (n = 310,000);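 active means B-score over 3 SD under the library average, and starting fluorescence ratio not unusually high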;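 further: choline stimulus applied at its EC90 after an EC20 pre-addition; B-score computed on integrated fluorescence ratio after choline addition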
# beta cell repl: inducers of MIN6 beta-cell proliferation, primary screen, ATP luminescence, uHTS; MIN6 cells proliferation, ATPlite luminescence, 48 h; cells starved in 0.2% serum; 100% = growth in 10% serum; proliferation, % at 10 µM; actives 0.29% (n = 330,000);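 active means compounds whose signal lies at least 3.5 SD above the mean of all wells on their plate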;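 further: 0% = DMSO-treated cells in low-serum medium and 100% = 10% serum control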
# CHT PAM: CHT positive allosteric modulators, primary screen, cell-based, membrane potential dye, choline EC20 | High affinity choline transporter 1 (Homo sapiens), Q9GZV3 | CHT-expressing cells; stronger effect = higher value; LV-AA mutant CHT in HEK293 cells | B-score at 10 µM | actives 0.49% (n = 310,000);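 active means initial fluorescence not abnormally high and integrated response B-score, plate-corrected, over 3 SD above library mean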
# H9c2 TAG inh: inhibitors of triacylglycerol accumulation, primary screen, cell-based, uHTS, fluorescence, H9c2. H9c2 cells, Nile Red lipid (TAG) fluorescence; cells loaded with 200 µM oleic acid. inhibition, % at 12.5 µM. actives 0.66% (n = 230,000). AID 651582, 2012;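 active means pattern-corrected inhibition of lipid staining of at least 50% with the nuclear-stain viability signal not falling by more than 50%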;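 further: 0% = DMSO wells and 100% = triacsin C control wells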
# CHT inh conf: CHT inhibitors, confirmation, cell-based, membrane potential dye, duplicate. CHT-expressing cells, choline membrane potential dye; LV-to-AA substituted CHT, HEK293 cells. actives 70% (n = 2,400). shares compounds with CHT block. CHT activity remaining % of control (stronger effect = lower value), % at 10 µM;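 active means choline transporter activity left, mean of duplicates at 10 µM, below buffer-only control mean minus 3 SD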;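 further: depolarization triggered by choline at its EC90 following an EC20 pre-addition; 0% = hemicholinium-3 full block and 100% = buffer-only control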
# HEK293 MPD ctr: membrane potential effects in parental HEK293, counter-screen for CHT inhibitor project, cell-based, membrane potential dye; AID 493222, 2011; actives 4% (n = 2,400); choline response; active = decrease or increase beyond buffer ±3SD; membrane potential ratio readout (active if shifted either direction beyond buffer ±3SD; no single direction) at 10 µM; shares compounds with CHT block;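 further: parental cells lack the transporter so any hit is non-specific; ratio is peak minus trough fluorescence over baseline after EC90 choline challenge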
# Starred values were filed as active, the others as inactive; i = inactive; · = not tested or not shown.
SMILES,CHT block,beta cell repl,CHT PAM,H9c2 TAG inh,CHT inh conf,HEK293 MPD ctr
O=S(=O)(NCc1csc(-c2cccs2)n1)c1cccc(C(F)(F)F)c1,-5.49*,0.7,i,-14.6,53.8%*,i
C=CCNc1nc(SC)nc2ccsc12,-11*,1.0,i,-4.0,3.0%*,i
CCn1c(SCC(=O)N2CCCc3ccccc32)nc2ccccc2c1=O,-6.15*,-1.1,i,0.2,i,i
CC1=CC(=O)Nc2ncccc2O1,·,·,·,17.7,·,·
CCOC(=O)N1CCN(C(=O)CCCn2c(=O)[nH]c3ccccc3c2=O)CC1,-5.88*,-0.2,i,-9.2,5.0%*,i
COc1ccccc1[C@H]1C(c2ccccc2)=NN(c2ccccc2)[C@@H]1CO,·,·,·,2.2,·,·
CN1CCCC(CC2Oc3ccccc3Sc3ccccc32)C1 (centres undefined),-5.24*,-2.5,i,·,13.6%*,i
COc1ccc(CC(=O)N2CC3(C)CC2CC(C)(C)C3)cc1 (centres undefined),i,-0.1,i,·,·,·
Cc1cc(C)c(CN2CCC(n3nccc3NC(=O)c3ccccc3Cl)CC2)cc1C,i,-4.6,i,6.9,·,·
CC(C)Nc1nc(Cl)nc(N(C#N)CN2C(=O)c3ccccc3C2=O)n1,-6.88*,-4.5,i,·,40.0%*,i
Cc1ccccc1NC(=O)c1ccc(F)c(S(=O)(=O)NCC2CCCO2)c1 (centres undefined),-7.68*,-1.0,i,·,20.8%*,i
CCOc1ccccc1C(=O)NC(C(=O)OCC(=O)Nc1nnc(-c2ccccc2)o1)C(C)C (centres undefined),-5.68*,0.2,i,·,i,i
O=C(NCCN1CCOCC1)c1ccc2c(c1)N(Cc1cccc(F)c1)C(=O)c1ccccc1S2,i,0.0,i,2.9,·,·
O=C(NCC1CCN(Cc2ccccc2F)CC1)Nc1cccc(Br)c1,i,-4.4,i,·,·,·
O=C(C1CCCN(c2ncnc3c2nc2n3CCCCC2)C1)N1CCN(c2cccc(Cl)c2)CC1 (centres undefined),-9.97*,-5.8,i,·,46.9%*,i
CC(C)(C)OC(=O)N1CSC[C@H]1C(=O)NC[C@H](CC(=O)O)c1ccc(Cl)cc1,i,-3.1,i,·,·,·
CC(C)(C)C(=O)N1CCN(c2ccc(NC(=O)c3ccc4c(c3)OCCO4)cc2)CC1,-5.38*,-1.1,i,·,65.8%*,i
O=C(NC(=S)NNC(=O)c1cccs1)c1ccc(Br)o1,-7.52*,-2.1,i,·,42.5%*,i
O=C(C1CCCN(c2ncnc3c2nc2n3CCCCC2)C1)N1CCN(c2ccccc2)CC1 (centres undefined),-6.4*,2.8,i,·,14.9%*,i
COc1cccc(C2/C(=C(\O)c3ccc4c(c3)OCCO4)C(=O)C(=O)N2c2nnc(C)s2)c1 (centres undefined),-5.75*,-2.7,i,·,i,i
Cc1ccc(C(=O)N2CCN(c3ccccc3)CC2)cc1S(=O)(=O)N1CCCC1,-9.52*,1.6,i,-8.9,55.4%*,i
COc1ccc(CNS(=O)(=O)c2ccc3c(c2)CC(C)N3C(=O)C2CC2)cc1 (centres undefined),-4.99*,-3.6,i,·,i,i
CC(C)(C)n1ncc2c(=O)n(CC(=O)OCc3ccccc3)cnc21,-6.71*,-3.0,i,-17.5,i,i
C/C(=N\OCC(=O)Nc1ccccc1C(=O)O)c1cccs1,-6.17*,1.0,i,-0.2,44.3%*,i
CCSc1nnc(NC(=O)[C@@H](NC(=O)c2cc(OC)cc(OC)c2)C(C)C)s1,i,0.3,i,5.7,·,·
Cc1nc(Oc2ccccc2)c2ccccc2n1,-6.97*,0.9,i,·,i,i
Fc1ccc(CNc2ccc(N3CCN(Cc4ccccc4)CC3)cc2)cc1,i,-4.2,i,·,i,i
CCOC(=O)CCCCCC(=O)Nc1ccc2c(c1)C(=O)N([C@@H](C)CO)C[C@@H](C)[C@H](CN(C)S(=O)(=O)c1cccs1)OCCCC[C@H](C)O2,·,·,·,29.0,·,·
Cc1cc(C)c2nc(N3CCCN(C(=O)c4cnccn4)CC3)c(C#N)cc2c1,-5.2*,-0.7,i,·,37.8%*,i
CCN(CC)CCC(c1cc(OC)c(OC)c(OC)c1)c1c(OC)cc(OC)c2c(C)cc(=O)oc12 (centres undefined),i,-6.3,i,16.7,·,·
